In PubChem BioAssay AID1159580 (chemical genetic matrix, 2015):
Where “and” joins values, the source holds several entries; their conditions need not be identical. Equal values may be shown once. Among all 5,500 compounds or so, about 2,000 (36%) were called active. Roughly 18% stayed inconclusive and do not appear here. Rule as the data show it: active = normalized growth mostly below about 0.91 (no sharp cut-off); inconclusive = no clear call, values can overlap the other calls; inactive = mostly above about 0.92. Some of the results follow.

Experiment: chemical genetic growth profiling, strain panel (AID 1159580);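 also: tested at 20 µM; growth read once vehicle control cultures reached saturation at 30 °C; 1 = growth at the plate median or of vehicle wells; lower values mean less growth of the strain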
Settings: growth OD
[1] = S. cerevisiae deletion strains, locus YGR078C, strain PAC10, active compounds read low
[2] = S. cerevisiae deletion strains, locus YNL128W, strain TEP1, active compounds read low
[3] = S. cerevisiae deletion strains, locus YNL153C, strain GIM3, active compounds read low

Measured: normalized growth

COc1cc(C(O)CO)ccc1O (stereo not given)
inactive: S. cerevisiae deletion strains, locus YAL040C, strain CLN3, active compounds read low 0.993 | S. cerevisiae deletion strains, locus YCL061C, strain MRC1 (second series), active compounds read low 0.985 | S. cerevisiae deletion strains, locus YDR363W, strain ESC2, active compounds read low 0.995 | S. cerevisiae deletion strains, locus YER002W, strain NOP16, active compounds read low 0.988 | [1] 0.982 | [2] 0.991 | [3] 1.04 | S. cerevisiae deletion strains, locus YNL175C, strain NOP13, active compounds read low 0.998 | S. cerevisiae deletion strains, locus YNL197C, strain WHI3, active compounds read low 1 | S. cerevisiae deletion strains, locus YNL224C, strain SQS1, active compounds read low 0.988 | S. cerevisiae deletion strains, locus YNL322C, strain KRE1, active compounds read low 0.992 | S. cerevisiae deletion strains, locus YOR083W, strain WHI5 (second series), active compounds read low 1.08 | S. cerevisiae deletion strains, locus YPL055C, strain LGE1, active compounds read low 0.968

C=CCc1ccc(OC(=O)c2ccccc2)c(OC)c1
active: S. cerevisiae deletion strains, locus YLR113W, strain HOG1, active compounds read low 0.841 | S. cerevisiae deletion strains, locus YOR184W, strain ser1, active compounds read low 0.571
inactive: S. cerevisiae deletion strains, locus YBR021W, strain FUR4, active compounds read low 1 | S. cerevisiae deletion strains, locus YBR229C, strain ROT2, active compounds read low 0.99 | S. cerevisiae deletion strains, locus YCL029C, strain bik1, active compounds read low 0.973 | S. cerevisiae deletion strains, locus YDL035C, strain GPR1, active compounds read low 0.916 | S. cerevisiae deletion strains, locus YDL074C, strain BRE1, active compounds read low 0.923 | S. cerevisiae deletion strains, locus YDL101C, strain DUN1, active compounds read low 0.974 | S. cerevisiae deletion strains, locus YDL134C, strain PPH21, active compounds read low 0.95 | S. cerevisiae deletion strains, locus YDL185W, strain tfp1, active compounds read low 0.998 | S. cerevisiae deletion strains, locus YDL192W, strain arf1, active compounds read low 0.928 | S. cerevisiae deletion strains, locus YDR101C, strain arx1, active compounds read low 0.919 | S. cerevisiae deletion strains, locus YDR150W, strain NUM1, active compounds read low 0.997 | S. cerevisiae deletion strains, locus YDR162C, strain NBP2, active compounds read low 0.947 | S. cerevisiae deletion strains, locus YDR318W, strain mcm21, active compounds read low 0.939 | S. cerevisiae deletion strains, locus YDR388W, active compounds read low 0.979 | S. cerevisiae deletion strains, locus YDR502C, strain sam2, active compounds read low 0.944 | S. cerevisiae deletion strains, locus YER110C, active compounds read low 1.03 | S. cerevisiae deletion strains, locus YER155C, strain BEM2, active compounds read low 0.969 | S. cerevisiae deletion strains, locus YER167W, strain BCK2, active compounds read low 0.939 | S. cerevisiae deletion strains, locus YGL078C, strain dbp3, active compounds read low 0.956 | S. cerevisiae deletion strains, locus YGL086W, strain mad1, active compounds read low 0.933 | S. cerevisiae deletion strains, locus YGL248W, strain PDE1, active compounds read low 0.971 | [1] 0.974 | S. cerevisiae deletion strains, locus YGR135W, strain pre9, active compounds read low 0.965 | S. cerevisiae deletion strains, locus YGR252W, strain gcn5, active compounds read low 0.993 | S. cerevisiae deletion strains, locus YHR030C, strain SLT2, active compounds read low 1 and 0.914 | S. cerevisiae deletion strains, locus YHR079C, strain IRE1 (second series), active compounds read low 0.988 | S. cerevisiae deletion strains, locus YHR079C, strain IRE1, active compounds read low 0.931 | S. cerevisiae deletion strains, locus YHR094C, strain hxt1, active compounds read low 0.988 | S. cerevisiae deletion strains, locus YHR129C, strain ARP1, active compounds read low 0.985 | S. cerevisiae deletion strains, locus YHR200W, strain rpn10, active compounds read low 0.952 | S. cerevisiae deletion strains, locus YIL066C, strain RNR3, active compounds read low 0.973 | S. cerevisiae deletion strains, locus YIL073C, strain SPO22, active compounds read low 1.08 | S. cerevisiae deletion strains, locus YIL125W, strain kgd1, active compounds read low 0.966 | S. cerevisiae deletion strains, locus YIR030C, strain dcg1, active compounds read low 0.983 | S. cerevisiae deletion strains, locus YJL095W, strain BCK1, active compounds read low 0.918 and 0.973 | S. cerevisiae deletion strains, locus YJL134W, strain LCB3, active compounds read low 1 | S. cerevisiae deletion strains, locus YJL168C, strain set2, active compounds read low 1 | S. cerevisiae deletion strains, locus YJL187C, strain SWE1 (second series), active compounds read low 0.954 | S. cerevisiae deletion strains, locus YJR043C, strain POL32, active compounds read low 0.936 | S. cerevisiae deletion strains, locus YJR066W, strain TOR1, active compounds read low 0.954 | S. cerevisiae deletion strains, locus YKL009W, strain mrt4, active compounds read low 0.925 | S. cerevisiae deletion strains, locus YKL068W, active compounds read low 0.979 | S. cerevisiae deletion strains, locus YKL085W, strain MDH1 (second series), active compounds read low 0.981 | S. cerevisiae deletion strains, locus YKL085W, strain MDH1, active compounds read low 0.981 | S. cerevisiae deletion strains, locus YKR001C, strain vps1, active compounds read low 0.908 | S. cerevisiae deletion strains, locus YLR039C, strain RIC1, active compounds read low 0.958 | S. cerevisiae deletion strains, locus YLR058C, strain SHM2, active compounds read low 0.952 | S. cerevisiae deletion strains, locus YLR102C, strain apc9, active compounds read low 0.996 | S. cerevisiae deletion strains, locus YLR268W, strain sec22, active compounds read low 0.965 | S. cerevisiae deletion strains, locus YLR330W, strain CHS5, active compounds read low 0.983 | S. cerevisiae deletion strains, locus YLR371W, strain rom2, active compounds read low 0.985 | S. cerevisiae deletion strains, locus YLR418C, strain cdc73, active compounds read low 0.935 | S. cerevisiae deletion strains, locus YML016C, strain PPZ1, active compounds read low 1 | S. cerevisiae deletion strains, locus YML032C, strain rad52, active compounds read low 0.926 | S. cerevisiae deletion strains, locus YML124C, strain tub3, active compounds read low 0.977 | S. cerevisiae deletion strains, locus YMR078C, strain ctf18, active compounds read low 0.978 | S. cerevisiae deletion strains, locus YMR223W, strain ubp8, active compounds read low 0.967 | S. cerevisiae deletion strains, locus YMR263W, strain SAP30, active compounds read low 0.998 | S. cerevisiae deletion strains, locus YMR307W, strain GAS1, active compounds read low 1.2 | S. cerevisiae deletion strains, locus YNL067W, strain RPL9B, active compounds read low 0.969 | [2] 0.992 | [3] 1.02 | S. cerevisiae deletion strains, locus YNL183C, strain NPR1, active compounds read low 0.933 | S. cerevisiae deletion strains, locus YNL233W, strain BNI4, active compounds read low 0.979 | S. cerevisiae deletion strains, locus YNL250W, strain rad50, active compounds read low 1.03 | S. cerevisiae deletion strains, locus YNL271C, strain bni1, active compounds read low 0.994 | S. cerevisiae deletion strains, locus YNL298W, strain CLA4, active compounds read low 0.95 | S. cerevisiae deletion strains, locus YNL307C, strain MCK1, active compounds read low 0.961 | S. cerevisiae deletion strains, locus YNR052C, strain pop2, active compounds read low 0.998 | S. cerevisiae deletion strains, locus YOL006C, strain TOP1, active compounds read low 0.779 | S. cerevisiae deletion strains, locus YOL012C, strain htz1 1.51 | S. cerevisiae deletion strains, locus YOL147C, strain pex11, active compounds read low 0.964 | S. cerevisiae deletion strains, locus YOR061W, strain CKA2, active compounds read low 0.986 | S. cerevisiae deletion strains, locus YOR069W, strain VPS5, active compounds read low 0.994 | S. cerevisiae deletion strains, locus YOR136W, strain idh2, active compounds read low 0.977 | S. cerevisiae deletion strains, locus YOR144C, strain elg1, active compounds read low 0.981 | S. cerevisiae deletion strains, locus YOR231W, strain MKK1, active compounds read low 0.915 | S. cerevisiae deletion strains, locus YOR316C, strain cot1, active compounds read low 0.985 | S. cerevisiae deletion strains, locus YPL256C, strain CLN2, active compounds read low 0.925 | S. cerevisiae deletion strains, locus YPR119W, strain clb2, active compounds read low 0.971 | S. cerevisiae deletion strains, locus YPR141C, strain kar3, active compounds read low 0.991 | S. cerevisiae deletion strains, locus YPR163C, strain tif3, active compounds read low 0.943 | S. cerevisiae deletion strains, locus YPR167C, strain met16, active compounds read low 0.943 | S. cerevisiae deletion strains, strain wtn01, active compounds read low 0.906 | S. cerevisiae strains, strain wild type, active compounds read low 0.93
